Rab9 prom act – activators of Rab9 promoter; Huh7 Rab9 promoter-luciferase reporter, luminescence, 24 h; Potency, µM (highest dose often 9.22 µM), for the others: at the top dose activation, negative = inhibition, usual class: activators; actives 2.8% (n = 320,000); note: % of control where 0% means no effect; nearly all actives have a fitted effect of over 60% in size
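Luminescence from Amplite-detected luciferase (10 minutes, ambient) reports Rab9 promoter activation. Before that, stable Rab9-luciferase Huh7 cells (1500/well, reduced-serum OP-MEM I plus 10% FBS) were exposed to compound for 24 hours at 37C.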
ELG1 genotox – genotoxicity induction in ELG1-luciferase HEK293T cells | AID 504466 | actives 1.3% (n = 330,000) | HEK293T ELG1-luciferase reporter, luminescence, 16 h | Potency, µM (doses to about 46 µM), without a hit: at the top dose activity change, positive = activation, hits mostly activators; note: % of control where 0% means no effect; nearly all actives have a fitted effect of over 60% in size
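Reporter readout depends on ELG1 protein level, which increases with genetic stress. After 16 hr compound exposure at 37 °C, luciferase activity was quantified using ONE-Glo.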
ELG1 DNA repair – blocks ELG1-dependent DNA repair in HEK293T cells; HEK293T ELG1-luciferase reporter, luminescence, 16 h; DNA damage induced by 5-fluorouridine; Potency, µM (highest dose often 46.1 µM), without a hit: at the highest dose activity change, negative = inhibition, most hits filed as inhibitors; actives 2.3% (n = 330,000); AID 504467; note: % is set by controls: 0 for no effect and ±100 for the full control effect; nearly all actives have a fitted effect of over 55% in size
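Step one: seed 2,000 cells per well. Step two: pin-transfer compound or DMSO alongside 5-fluorouridine. Step three: incubate 16 hr, 37 °C, 5% CO2. Step four: add ONE-Glo, wait 30 min, read luminescence.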
NPC1 prom act – NPC1 promoter activation; Huh7 NPC1 promoter luciferase reporter, 24 h; AID 485313; Potency, µM (doses to about 9.22 µM), inactives show at the highest dose activation, hits mostly activators; actives 2.4% (n = 320,000); note: % of control where 0% means no effect; nearly all actives have a fitted effect of over 60% in size
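In 1536-well qHTS, Huh7 cells harboring an NPC1 promoter–luciferase construct received compound for 24 h; activation was quantified by luminescence following luciferase reagent addition.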
FLuc counter – firefly luciferase modulation, counter-screen for miR-21 project; P08659; purified FLuc, Km substrates, luminescence inhibition; Potency, µM (doses to about 57.5 µM), for the others: top-dose activity change, negative = inhibition, most hits filed as inhibitors; actives 6.9% (n = 360,000); AID 588342;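 note: plate controls were vehicle for no effect and reference inhibitor for full effect; nearly all actives have a fitted effect of over 55% in size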
Target sequence (P08659 whole entry, looked up): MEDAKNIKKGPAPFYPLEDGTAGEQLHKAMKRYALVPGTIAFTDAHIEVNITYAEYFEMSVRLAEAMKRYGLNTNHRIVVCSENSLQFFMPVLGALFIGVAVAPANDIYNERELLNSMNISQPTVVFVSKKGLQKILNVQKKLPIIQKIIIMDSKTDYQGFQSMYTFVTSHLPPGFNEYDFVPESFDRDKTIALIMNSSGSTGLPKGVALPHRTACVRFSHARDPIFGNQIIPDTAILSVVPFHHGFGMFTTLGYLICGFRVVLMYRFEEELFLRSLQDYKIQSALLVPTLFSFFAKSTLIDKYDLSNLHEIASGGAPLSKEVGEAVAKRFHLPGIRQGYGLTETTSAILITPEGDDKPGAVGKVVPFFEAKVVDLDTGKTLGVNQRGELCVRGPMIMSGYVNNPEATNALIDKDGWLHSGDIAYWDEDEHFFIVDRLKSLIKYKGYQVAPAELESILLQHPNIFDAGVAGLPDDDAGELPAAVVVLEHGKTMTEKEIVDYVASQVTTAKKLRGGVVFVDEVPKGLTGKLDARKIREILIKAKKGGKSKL
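Purified P. pyralis luciferase (10nM final) with 10uM D-luciferin and 10uM ATP (Km levels) in 50mM Tris acetate pH 7.5, 10mM Mg acetate, 0.01% Tween-20, 0.05% BSA; qHTS 6-point titration, ~60 µM downward; luminescence read.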
SMN2 splice enh – enhancers of SMN2 splice variant expression | actives 2.8% (n = 210,000) | HEK293 SMN2-luciferase splicing reporter, luminescence, 30-36 h | Potency, µM (series often up to 46.1 µM), for inactives: top-dose activity change, positive = activation, hits mostly activators | AID 1458; note: % of control where 0% means no effect; nearly all actives have a fitted effect of over 55% in size
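HEK293 cells carry an SMN2 minigene-luciferase reporter in which exon 7 inclusion puts luciferase in frame. Cells were seeded at 2000 cells/well, attached for 10-12 hours, then exposed to compounds for 30-36 hours at 37C before ONE-Glo luminescence.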
The depositor's hits bear a star; ? = inconclusive; / = not tested or not shown; [ ] = another dose, or the depositor's remark. Most compounds without a hit are left out; they make up all but 9.3% or so of the library. Calls come from the whole dose curve; as a rule, active = well fitted curve in the direction sought with a large enough effect; inconclusive = small, poorly fitted or top-dose-only effect, or another doubt; inactive = no such curve, though single readings can be large; an effect the other way counts as inactive or inconclusive. Potency is the fitted concentration of half-maximal effect.

SMILES | Rab9 prom act | ELG1 genotox | ELG1 DNA repair | NPC1 prom act | FLuc counter | SMN2 splice enh
COc1ccc(/C(N)=N/OC(=O)CSc2ccccc2)cc1 | 3.16µM* | ? | ? | ? | 4.78µM* | 26.8%
CC1Cc2ccccc2N1S(=O)(=O)c1cccc(C(=O)NCc2ccncc2)c1 (stereo unspecified) | -11.5% | 0.7% | -20.5% | -4.1% | 3.8% | /
C/C(=N\NC(=O)c1csc(C)c1C)c1ccc(Cl)s1 | ? | ? | ? | ? | ? | -3.4%
c1ccc(NCc2nc(-c3ccccc3)no2)cc1 | ? | 23.1µM* | ? | ? | 16.9µM* | ?
CCn1c(SCc2cccc(C)c2)nnc1-c1ccccc1 | 1.7% | -1.5% | 5.9% | -2.4% | -14.7% | -11.6%
Cc1ccc(Nc2cccccc2=O)cc1 | 3.55µM* | ? | ? | ? | 15.1µM* | /
O=C(/C=C/c1cn(-c2ccccc2)nc1-c1ccccc1)Nc1ccc(C(=O)O)cc1 | ? | 4.1% | ? | 24.4% | 0.849µM* | /
O=C(CN1CCN(S(=O)(=O)c2ccc(F)cc2)CC1)Nc1ccnn1C1CCCC1 | -1.0% | -1.1% | -17.8% | -0.5% | -1.9% | /
Cc1cccc2cc(CN(CCCO)C(=O)Nc3cccc(Cl)c3)c(=O)[nH]c12 | -8.6% | -5.7% | 13µM* | -2.6% | 21.3µM* | -15.7%
N#Cc1cccc(NC(=O)c2ccc(S(=O)(=O)N3CCOCC3)cc2)c1 | -1.6% | -0.2% | -17.4% | -1.8% | -1.9% | /
COc1cc(OC)c(C2CC(=O)N3CN(c4ccc(C)cc4)CSC3=C2C#N)cc1OC (stereo unspecified) | 25.4% | 2.8% | 7.8% | ? | 15.1µM* | 6.7%
Cc1ccc(-c2n[nH]c(=O)c3ccccc23)cc1S(=O)(=O)NCCO | 2.6% | 15.9% | 6.0% | -4.3% | 2.2% | 19.8%
CCOCCCn1c(SCc2nc3ccccc3s2)nc2ccccc2c1=O | 15.6% | -7.9% | ? | 15.3% | 16.9µM* | -109.1%
CN1C(=O)N(C)C2(CC1(C)C)CC(C)(C)N(C)C(=O)N2C | -0.4% | 3.5% | 7.0% | -5.4% | -1.6% | -16.2%
O=C(Cc1ccc(Cl)cc1)Nc1cccc(C(=O)Nc2ccccc2C(=O)O)c1 | -6.7% | 0.8% | ? | -4.1% | -19.4% | /
CC1(C)OC(=O)N(c2ccccc2)C12C=Cc1c(ccc3ccccc13)O2 (stereo unspecified) | -6.9% | -6.4% | -17.5% | 1.0% | 3.0% | -30.5%
Cc1c(C(=O)c2ccccc2)oc2ccc3ccccc3c12 | 3.16µM* | ? | ? | ? | 4.78µM* | /
CCOC(=O)CNC(=O)CSc1nnc(CCc2nc3ccccc3[nH]2)n1C | -2.5% | 0.9% | -7.1% | 0.6% | 1.2% | /
Cc1cc(NC(=O)C2CC2)ncc1NC(=O)c1ccccn1 | 2.51µM* | ? | ? | ? | ? | ?
CCc1[nH]nc2c1C1(CCOC1C)C(C#N)=C(N)O2 (stereo unspecified) | 8.9% | -0.3% | -3.4% | -2.9% | 16.8% | -11.4%
CCc1c(C)sc(NC(=O)c2noc(C)c2[N+](=O)[O-])c1C#N | 3.5% | 2.6% | -1.2% | -1.5% | 10.7µM* | -25.5%
O=C(NCCN1CCOCC1)c1cccn2c(=O)c3c4c(sc3nc12)CCCC4 | 1.7% | -3.0% | 1.3% | -1.8% | -17.5% | /
COc1cccc(/C=C/C(=O)c2cccc([N+](=O)[O-])c2)c1 | -2.0% | ? | ? | -8.9% | 8.49µM* | -3.1%
O=C(/C=C/c1ccccc1Cl)Nc1ccc(-c2nnc3n2CCCCC3)cc1 | -4.4% | -7.4% | 18.4µM* | -1.6% | -17.8% | -26.5%
COc1cccc(CN(C(=O)Cc2c[nH]c3ccccc23)C(C(=O)NC2CCCCC2)c2cccs2)c1 (stereo unspecified) | -0.1% | -17.6% | 18.4µM* | -7.0% | 7.7% | -28.0%
SMILES | Rab9 prom act | ELG1 genotox | ELG1 DNA repair | NPC1 prom act | FLuc counter | SMN2 splice enh
CC(C)(C)C(=O)/C(=C/c1ccc(Cl)cc1)n1cncn1 | -41.3% | -13.0% | ? | -26.3% | 0.5% | /
CCOc1cccc(CN2CCCC(C(=O)Nc3cccc(-n4cccn4)c3)C2)c1 (stereo unspecified) | 1.3% | -10.0% | -26.0% | -8.0% | 0.9% | /
O=C(NN=C(Cc1ccccc1)Cc1ccccc1)c1ccc(F)cc1 | 1.5% | 0.7% | 17.8% | 11.0% | 19µM* | 25.3%
Cc1ccc(C(=O)CSc2ccccn2)cc1 | 3.55µM* | ? | ? | ? | 6.75µM* | ?
CCCc1nc2c(=O)n(C)c(=O)[nH]c2n1CCC | 0.9% | -0.6% | 16.9% | 1.8% | 0.5% | 3.1%
Cc1c(N=Nc2ccc(O)cc2)c(=O)n(-c2ccccc2)n1C | 5.8% | 8.5% | -2.0% | 10.5% | -12.4% | 15.7%
COc1ccc(NC(=O)c2ccc3nc(-c4ccccc4)c(-c4ccccc4)nc3c2)c(OC)c1 | -2.0% | 12.9% | -8.6% | 2.0% | 6.4% | -10.6%
CCOC(=O)CSC1=NC(=O)/C(=C/c2ccc(OC)cc2)S1 | -32.5% | ? | ? | -27.0% | 13.5µM* | -9.8%[1.84 µM]
O=C(CSc1ccccc1)Nc1ccc(Cl)c(S(=O)(=O)N2CCOCC2)c1 | / | -3.3% | 13µM* | / | / | /
O=C(Nc1cccc(-n2cnnn2)c1)c1ccco1 | 3.8% | 0.0% | ? | -0.7% | -4.0% | 4.8%
Cc1ccc2nc(NC(=O)c3cccs3)sc2c1 | ? | 0.259µM* | ? | 0.501µM* | 0.477µM* | 2.51µM*
O=C(O)C1CCC(c2ccc(-c3ccccc3)cc2)CC1 (stereo unspecified) | ? | ? | ? | 2.82µM* | 6.75µM* | /
Cc1ncc(CO)c(/C=N/NC(=O)c2ccc(Br)cc2)c1O | -26.6% | 13.9% | ? | -28.2% | ? | -85.2%
Cc1c(NC(C)c2ccccc2O)c(=O)n(-c2ccccc2)n1C (stereo unspecified) | -0.2% | -2.0% | 9.1% | -0.9% | 2.5% | 4.7%
CC(Oc1ccccc1)C(=O)Nc1nc2c(s1)C(=O)CC(C)(C)C2 (stereo unspecified) | -2.3% | 1.0% | -19.0% | 1.3% | -7.8% | -20.0%
O=C(NCc1cccs1)c1cc(-c2ccccc2)nc2ccccc12 | 1.7% | -7.7% | ? | 0.1% | ? | -8.5%
Cc1nn(-c2ccccc2)c(Cl)c1/C=N/NC(=O)c1ccccc1F | 2.24µM* | ? | ? | ? | 8.49µM* | /
COc1ccc(S(=O)(=O)N2CCC(C(=O)NCCC3=CCCCC3)CC2)cc1C | 12.7% | -6.6% | -19.6% | 1.3% | 0.9% | -4.4%
O=c1[nH]c(/C=C/c2ccccc2Cl)nc2ccccc12 | 0.398µM* | 2.06µM* | ? | ? | 0.849µM* | /
NC(=O)C1CCN(c2nc(-c3ccc4c(c3)OCCO4)cs2)CC1 | 2.82µM* | 1.7% | 17.2% | 1.41µM* | 4.78µM* | /

Assay outcomes: PubChem, National Center for Advancing Translational Sciences (NCATS)
